# According to PubChem BioAssay (Tox21):
# Results filed as inconclusive are left out. Activity calls are given as the source filed them. Unless noted, calls follow the shape of the dose curve; as a rule, active = well fitted cell-killing curve with a large enough effect in the repeat runs; inconclusive = weak or mixed curves; inactive = no such curve, though single readings can be large or run the other way.
# Test system: not listed separately
# Test: qHTS assay to identify small molecule antagonists of the androgen receptor (AR) signaling pathway - cell viability counter screen (AID 743033; also: nearly all actives have a fitted effect of over 45% in size)
# Conditions: AR-bla HEK293 viability, CellTiter-Glo luminescence, 16 h; series mostly up to 58.5 µM; activity change, negative = cytotoxicity: at the top concentration
# % is scaled to controls: 0 for no effect and ±100 for the full control effect; potency is read from the fitted curve at half-maximal effect.
Compound,"activity change, negative = cytotoxicity",Potency
Cc1cc(C(F)(C(F)(F)F)C(F)(F)F)ccc1NC(=O)c1cccc(I)c1C(=O)NC(C)(C)CS(C)(=O)=O,-5.97% (inactive),
CCOc1cc(C(C)(C)C)ccc1C1COC(c2c(F)cccc2F)=N1 (configuration not stated),-15.8% (inactive),
Nc1ccccc1C(=O)Oc1ccc2ccccc2c1,-4.46% (inactive),
C[C@]12CC[C@@H]3c4ccc(OC(=O)N(CCCl)CCCl)cc4CC[C@H]3[C@@H]1CC[C@@H]2O,-0.697% (inactive),
Oc1cc(Cl)c(Cl)c(Cl)c1,,32.9 µM (active)
O=[N+]([O-])c1c2ccccc2cc2ccccc12,-13% (inactive),
CC(=O)Nc1ccc2c(c1)Cc1ccccc1-2,-4.21% [at 78.9 µM] (inactive),
BrCBr,4.26% [at 78.9 µM] (inactive),
CN(C)C(=S)[S-].CN(C)C(=S)[S-].[Cu+2],,2.99 µM (active)
CC(C)CCCCCCCOP(=O)(Oc1ccccc1)Oc1ccccc1,0.817% [at 78.9 µM] (inactive),
O=C(CBr)c1ccc(O)cc1,4.91% (inactive),
[CH3][Hg][Cl],-3.24% (inactive),
ClC1=C(Cl)[C@]2(Cl)[C@H]3[C@H]([C@H]4C=C[C@H]3C4)[C@@]1(Cl)C2(Cl)Cl,-0.0911% (inactive),
CCCCCCCCCBr,-2.65% [at 78.9 µM] (inactive),
Cc1ccc(OP(=O)(Oc2ccccc2)Oc2ccccc2)cc1,-8.93% [at 78.9 µM] (inactive),
S=C=Nc1cccc2ccccc12,-17.7% (inactive),
Clc1ccc(C(c2ccccc2Cl)C(Cl)(Cl)Cl)cc1 (configuration not stated),-19.6% (inactive),
Cc1c(Cl)c(=O)oc2cc(OP(=O)(OCCCl)OCCCl)ccc12,2.81% (inactive),
[Cd+2].[Cl-].[Cl-],,24.8 µM (active)
CCOC(=O)OC1=C(c2cc(C)ccc2C)C(=O)NC12CCC(OC)CC2 (configuration not stated),-15.2% (inactive),
FC(F)(F)c1cccc(C2=CCN(CCc3ccc4ccccc4c3)CC2)c1,4.37% (inactive),
Nc1ccc(Sc2ccc(N)cc2)cc1,10.9% (inactive),
CC(C)N1C(=O)N(c2ccccc2)CSC1=NC(C)(C)C,3.95% (inactive),
CCC(C)(C)C(=O)OC1=C(c2ccc(Cl)cc2Cl)C(=O)OC12CCCCC2,-15.8% (inactive),
CN(C)C1CSSSC1,-3.41% (inactive),
C1CCC2CCCCC2C1 (configuration not stated),0.205% [at 78.9 µM] (inactive),
O=c1oc2ccccc2c(O)c1Cc1c(O)c2ccccc2oc1=O,-24.9% [at 27 µM] (inactive),
Fc1cccc(Cl)c1CCl,4.9% (inactive),
COP(=O)(OC)SCn1c(=O)oc2cc(Cl)cnc21,-17.3% (inactive),

# Biological target: Androgen receptor (Homo sapiens) (UniProt P10275)
# Test: qHTS assay to identify small molecule antagonists of the androgen receptor (AR) signaling pathway (AID 743035; active = well fitted inhibition curve with a large enough effect in the signal ratio in the repeat runs, not every such curve was filed as active; the % refers to the signal ratio)
# Conditions: HEK293 AR-UAS-bla, R1881-stimulated, beta-lactamase FRET, 16 h; series mostly up to 58.5 µM; activity change, negative = inhibition: at the top concentration
# Method in brief: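 Beta-lactamase FRET read (2 h RT incubation with LiveBLAzer B/G) following 16 h of compound plus R1881 treatment of AR-UAS-bla HEK293 cells, which had been pre-incubated 4 h at 37C.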
# Androgen receptor (Homo sapiens), sequence (P10275 whole entry, looked up): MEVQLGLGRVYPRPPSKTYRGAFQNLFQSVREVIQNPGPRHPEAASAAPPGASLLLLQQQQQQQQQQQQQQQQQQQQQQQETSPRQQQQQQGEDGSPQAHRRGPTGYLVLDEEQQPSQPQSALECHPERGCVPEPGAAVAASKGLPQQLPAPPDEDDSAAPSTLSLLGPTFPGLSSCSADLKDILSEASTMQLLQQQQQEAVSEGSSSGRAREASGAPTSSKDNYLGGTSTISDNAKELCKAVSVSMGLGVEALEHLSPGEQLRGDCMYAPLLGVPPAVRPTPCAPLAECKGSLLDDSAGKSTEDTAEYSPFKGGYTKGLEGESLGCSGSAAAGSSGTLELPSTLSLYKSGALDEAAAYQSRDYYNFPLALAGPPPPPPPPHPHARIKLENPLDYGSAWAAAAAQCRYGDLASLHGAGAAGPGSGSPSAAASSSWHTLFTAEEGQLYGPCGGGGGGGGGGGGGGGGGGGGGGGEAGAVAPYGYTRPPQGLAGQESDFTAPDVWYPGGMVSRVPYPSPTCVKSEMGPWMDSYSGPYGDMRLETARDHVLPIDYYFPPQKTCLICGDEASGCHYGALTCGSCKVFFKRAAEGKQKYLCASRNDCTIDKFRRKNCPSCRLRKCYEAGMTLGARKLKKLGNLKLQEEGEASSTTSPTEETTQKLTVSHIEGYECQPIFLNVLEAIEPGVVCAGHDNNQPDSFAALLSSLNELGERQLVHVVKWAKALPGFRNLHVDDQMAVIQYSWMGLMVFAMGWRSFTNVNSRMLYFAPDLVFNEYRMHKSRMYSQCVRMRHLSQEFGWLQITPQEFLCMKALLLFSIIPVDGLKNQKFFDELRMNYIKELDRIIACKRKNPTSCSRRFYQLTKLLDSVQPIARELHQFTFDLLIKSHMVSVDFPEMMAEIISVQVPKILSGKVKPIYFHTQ
Compound,Potency,"activity change, negative = inhibition"
S=C=Nc1cccc2ccccc12,48.5 µM (active),
CC(C)N1C(=O)N(c2ccccc2)CSC1=NC(C)(C)C,,2.1% (inactive)
O=c1oc2ccccc2c(O)c1Cc1c(O)c2ccccc2oc1=O,,5.16% [at 27 µM] (inactive)
